The results in this text go back to ChEMBL document CHEMBL1157539, “Thousands of chemical starting points for antimalarial lead identification” (Nature, 2010).

Holding throughout (format): functional
Test [1] has as its system Plasmodium falciparum. The test is described as follows: GSK_TCMDC: Inhibition of Plasmodium falciparum 3D7 in whole red blood cells, using parasite LDH activity as an index of growth. Test compounds present at 2uM.
Test [2] concerns Plasmodium falciparum. Briefly: GSK_TCMDC: Inhibition of Plasmodium falciparum Dd2 in whole red blood cells, using parasite LDH activity as an index of growth. Test compounds present at 2uM.
For a further test, the system named is HepG2. Briefly: GSK_TCMDC: Percent inhibition of human HepG2 cell line. Test compounds present at 10uM.

In the case of `Nc1ccc(-c2ccc3ccnc(N)c3c2)cc1`, the Inhibition in the test with Plasmodium falciparum [1] turned out to be 100%; in the test on Plasmodium falciparum [2], 68%; with HepG2, 38%.
Taken in the same sequence, the figures for `O=C(Nc1ccc(-c2oc(C(=O)NCCc3cccc(Cl)c3)cc2-c2ccncc2)cc1)Nc1cccc(Cl)c1.O=C(O)C(F)(F)F` were 99%, 84% and 13%.
On to `CC(=O)Nc1ccc(CN(Cc2ccc(F)cc2)Cc2ccc3c(c2)OCO3)cc1`, for which the Inhibition is listed as 91% in the test with Plasmodium falciparum [1], 87% with Plasmodium falciparum [2] and 3% in the test with HepG2.
Taken in the same sequence, the figures for `CC(C)C[C@H]1c2[nH]c3ccc(Cl)cc3c2CCN1C(=O)CCc1ccccc1` were 95%, 81% and 0%.
